Entries with a potency or affinity are not part of this list.

The test system of one assay is Candida albicans. The conditions noted are these: Concentration 32 ug.mL-1; ASSAY_TEST Inhibition of Fungal Growth; detection method Absorption (OD530).
`Cc1ccccc1Cn1nc2c(=O)n(-c3cccc(Cl)c3C)ccn2c1=O`: the Inhibition is listed as 0.54%.
Take `CCOc1ccc(-n2ccn3c(SC(C)C(=O)Nc4ccc5c(c4)OCCO5)nnc3c2=O)cc1` (stereo not given): the Inhibition was 0.98%.
In the case of `CCc1nnc2ccc(S(=O)(=O)N(Cc3ccccc3)c3ccccc3)cn12`, the Inhibition turned out to be 2.38%.
For `Cc1ccc2c(c1)N(C(=O)Cn1nc3ccc(SC(C)(C)C)nn3c1=O)CCO2`, the Inhibition was determined as 9.3%.
As to `Cc1cccc(C)c1NC(=O)Cn1c(=O)c2nnc(C(C)C)n2c2ccccc21`, the Inhibition was determined as 4.52%.
Still for that read-out and setting: for `CCc1nnc2c(S(=O)(=O)N(Cc3cc(F)cc(F)c3)c3ccc(F)cc3)cccn12` the value was 4.45%; for `Cc1ccc(Sc2nccn3c(=O)n(CC(=O)N4CCN(c5ccc(F)cc5)CC4)nc23)c(C)c1`, 1.39%.
Take `COc1ccc(CNC(=O)Cn2nc3c(Oc4ccccc4C)nccn3c2=O)cc1`: the Inhibition was -2.47%.
For the molecule `CC(C)c1nnc2c(=O)n(CC(=O)Nc3ccc(C#N)cc3)c3ccccc3n12`, the Inhibition is reported as 0.24%.
The same measure, in the same setting: for `COc1ccc(NC(=O)Cn2nc3c(Sc4cccc(C)c4)nccn3c2=O)cc1Cl` the value was 12.08%.
Still for that read-out and setting: for `COc1ccc(-c2cc3c4nn(CC(=O)NCc5ccc(Cl)cc5)c(=O)n4ccn3n2)cc1` the value was 0.12%; for `O=c1n(Cc2cc(F)cc(F)c2)nc2ccc(-c3ccccc3)nn12`, 0.55%.
As to `CCCn1c(=O)c2sccc2n2c(=O)n(CC(=O)c3cc(C)ccc3C)nc12`, the Inhibition turned out to be 6.28%.
As to `O=C(Cn1nc2c3cc(-c4ccc(F)cc4)nn3ccn2c1=O)Nc1ccc(Br)cc1`, the Inhibition was 14.76%.
The same measure, in the same setting: for `O=C(CSc1nnc2c(=O)n(-c3cccc(F)c3)ccn12)Nc1ccc(Br)cc1` the value was 6.65%.
In the case of `Cc1ccc(NC(=O)Cn2nc3ccc(SC4CCCCC4)nn3c2=O)c(Cl)c1`, the Inhibition came to 5.14%.
Turning to `COc1ccc(-n2ccn3c(=O)n(Cc4cc(C)ccc4C)nc3c2=O)cc1Cl`, the Inhibition is 1.96%.
As for `O=C(Cn1nc2c(Sc3cccc(F)c3)nccn2c1=O)Nc1ccc(F)c(Cl)c1`, the Inhibition is listed as 9.34%.
With `COC(=O)c1cccc(NC(=O)Cn2nc3ccc(-c4ccc(C)c(C)c4)nn3c2=O)c1`, the Inhibition came out at 2%.
With `Cc1ccc(-n2ccn3c(SCC(N)=O)nnc3c2=O)cc1C`, the Inhibition stood at 1.07%.
Still for that read-out and setting: the same measure for `CCCN(C)c1nccn2c(=O)n(CC(=O)Nc3cccc(SC)c3)nc12`: 8.61%; for `CCc1ccccc1Sc1nccn2c(=O)n(CC(=O)Nc3ccc(C)cc3)nc12`: 39.33%.
`CCc1nnc2c(S(=O)(=O)N(Cc3ccc(C)cc3)c3ccc(C(C)C)cc3)cccn12`: the Inhibition stood at 9.31%.
Still for that read-out and setting: for `COc1ccc(NC(=O)Cn2nc3c(Sc4cccc(F)c4)nccn3c2=O)cc1Cl` the value was 0.26%; for `COc1cccc(-n2ccn3c(SCC(=O)Nc4cc(F)ccc4F)nnc3c2=O)c1`, 7.1%.
Regarding `N#Cc1cccc(Cn2nc3ccc(S(=O)(=O)N4CCCCCC4)cn3c2=O)c1`, the Inhibition is -0.26%.
As to `COc1cccc(-n2ccn3c(SCC(=O)Nc4ccc5c(c4)OCCO5)nnc3c2=O)c1`, the Inhibition is reported as 3.13%.
Consider `C=Cc1ccc(CN(c2ccc(CC)cc2)S(=O)(=O)c2cccn3c(C)nnc23)cc1`, for which the Inhibition stood at 4.32%.
The same measure, in the same setting: the same measure for `COc1ccc(N2CCN(C(=O)Cn3nc4c(Oc5ccccc5)nccn4c3=O)CC2)cc1`: 1.75%; for `O=C(CSc1nc2ccccc2n2cnnc12)Nc1ccc2c(c1)OCCO2`: 2.01%.
On the same count and under the same terms, the same measure for `CCOc1ccc(-n2ccn3c(SCC#N)nnc3c2=O)cc1`: 1.02%.
The same measure, in the same setting: the same measure for `COc1ccccc1N1CCN(C(=O)CSc2nnc3c(=O)n(-c4ccc(F)cc4)ccn23)CC1`: 1.66%; for `COc1ccccc1-n1ccn2c(SCc3ccccc3C)nnc2c1=O`: 3.95%; for `O=C(CSc1nnc2c(=O)n(-c3cccc(F)c3)ccn12)Nc1ccc(Br)cc1F`: 5.02%.
For `O=C(Cn1nc2c(=O)n(-c3ccc(Br)cc3)ccn2c1=O)Nc1cc(F)ccc1F`, the Inhibition came to 1.05%.
The same measure, in the same setting: the same measure for `CC(C)c1ccc(CNC(=O)CCc2nnc3c(N4CCCCC4)nc4ccccc4n23)cc1`: 0.52%; for `Cc1nnc2ccc(S(=O)(=O)N(Cc3cccc(F)c3)c3ccc(F)c(F)c3)cn12`: 1.97%; for `COc1ccc(Cl)cc1NC(=O)CSc1nc2ccccc2n2cnnc12`: 6.06%.
For the molecule `CCOc1ccccc1NC(=O)Cn1nc2c3cc(-c4ccc(Cl)cc4)nn3ccn2c1=O`, the Inhibition was 2.9%.
In the case of `COc1cccc(Oc2nccn3c(=O)n(CC(=O)Nc4ccc(OC)c(OC)c4)nc23)c1`, the Inhibition was 1.42%.

The next assay deals with Cryptococcus neoformans. The conditions noted are these: Concentration 32 ug.mL-1; ASSAY_TEST Inhibition of Fungal Growth; detection method Resazurin; Absorption (OD600-OD570); plate type 384well; NBS; CORNING #3640. (Alamar Blue is a resazurin reagent that responds to reducing activity.)
In the case of `Cc1ccccc1Cn1nc2c(=O)n(-c3cccc(Cl)c3C)ccn2c1=O`, the Inhibition is given as -12.78%.
Regarding `CCOc1ccc(-n2ccn3c(SC(C)C(=O)Nc4ccc5c(c4)OCCO5)nnc3c2=O)cc1` (stereo not given), the Inhibition was -16.53%.
On to `CCc1nnc2ccc(S(=O)(=O)N(Cc3ccccc3)c3ccccc3)cn12`, for which the Inhibition is -7.97%.
Take `Cc1ccc2c(c1)N(C(=O)Cn1nc3ccc(SC(C)(C)C)nn3c1=O)CCO2`: the Inhibition is -18.35%.
As to `Cc1cccc(C)c1NC(=O)Cn1c(=O)c2nnc(C(C)C)n2c2ccccc21`, the Inhibition is on record as -19.69%.
For `CCc1nnc2c(S(=O)(=O)N(Cc3cc(F)cc(F)c3)c3ccc(F)cc3)cccn12`, the Inhibition is -8.28%.
Regarding `Cc1ccc(Sc2nccn3c(=O)n(CC(=O)N4CCN(c5ccc(F)cc5)CC4)nc23)c(C)c1`, the Inhibition was -106.74%.
With `COc1ccc(CNC(=O)Cn2nc3c(Oc4ccccc4C)nccn3c2=O)cc1`, the Inhibition was -8.82%.
With `CC(C)c1nnc2c(=O)n(CC(=O)Nc3ccc(C#N)cc3)c3ccccc3n12`, the Inhibition is -24.39%.
With `COc1ccc(NC(=O)Cn2nc3c(Sc4cccc(C)c4)nccn3c2=O)cc1Cl`, the Inhibition is on record as -20.89%.
With `COc1ccc(-c2cc3c4nn(CC(=O)NCc5ccc(Cl)cc5)c(=O)n4ccn3n2)cc1`, the Inhibition is on record as -24.2%.
With `O=c1n(Cc2cc(F)cc(F)c2)nc2ccc(-c3ccccc3)nn12`, the Inhibition is -16.53%.
Consider `CCCn1c(=O)c2sccc2n2c(=O)n(CC(=O)c3cc(C)ccc3C)nc12`, for which the Inhibition was -24.9%.
Consider `O=C(Cn1nc2c3cc(-c4ccc(F)cc4)nn3ccn2c1=O)Nc1ccc(Br)cc1`, for which the Inhibition was 4.1%.
Turning to `O=C(CSc1nnc2c(=O)n(-c3cccc(F)c3)ccn12)Nc1ccc(Br)cc1`, the Inhibition is -9.7%.
Same read-out and setting: the same measure for `Cc1ccc(NC(=O)Cn2nc3ccc(SC4CCCCC4)nn3c2=O)c(Cl)c1`: -13.64%; for `COc1ccc(-n2ccn3c(=O)n(Cc4cc(C)ccc4C)nc3c2=O)cc1Cl`: -5.13%; for `O=C(Cn1nc2c(Sc3cccc(F)c3)nccn2c1=O)Nc1ccc(F)c(Cl)c1`: -8.73%.
On to `COC(=O)c1cccc(NC(=O)Cn2nc3ccc(-c4ccc(C)c(C)c4)nn3c2=O)c1`, for which the Inhibition is reported as -13.54%.
For `Cc1ccc(-n2ccn3c(SCC(N)=O)nnc3c2=O)cc1C`, the Inhibition is -10.4%.
Consider `CCCN(C)c1nccn2c(=O)n(CC(=O)Nc3cccc(SC)c3)nc12`, for which the Inhibition is -6.21%.
As for `CCc1ccccc1Sc1nccn2c(=O)n(CC(=O)Nc3ccc(C)cc3)nc12`, the Inhibition is -9.26%.
Take `CCc1nnc2c(S(=O)(=O)N(Cc3ccc(C)cc3)c3ccc(C(C)C)cc3)cccn12`: the Inhibition is -8.19%.
As for `COc1ccc(NC(=O)Cn2nc3c(Sc4cccc(F)c4)nccn3c2=O)cc1Cl`, the Inhibition is -9.78%.
Turning to `COc1cccc(-n2ccn3c(SCC(=O)Nc4cc(F)ccc4F)nnc3c2=O)c1`, the Inhibition was -8.94%.
Still for that read-out and setting: the same measure for `N#Cc1cccc(Cn2nc3ccc(S(=O)(=O)N4CCCCCC4)cn3c2=O)c1`: -9.97%.
With `COc1cccc(-n2ccn3c(SCC(=O)Nc4ccc5c(c4)OCCO5)nnc3c2=O)c1`, the Inhibition is reported as -26.1%.
As to `C=Cc1ccc(CN(c2ccc(CC)cc2)S(=O)(=O)c2cccn3c(C)nnc23)cc1`, the Inhibition is reported as -7.66%.
Same read-out and setting: for `COc1ccc(N2CCN(C(=O)Cn3nc4c(Oc5ccccc5)nccn4c3=O)CC2)cc1` the value was -7.66%.
As for `O=C(CSc1nc2ccccc2n2cnnc12)Nc1ccc2c(c1)OCCO2`, the Inhibition is reported as -3.4%.
With `CCOc1ccc(-n2ccn3c(SCC#N)nnc3c2=O)cc1`, the Inhibition is -3.42%.
Regarding `COc1ccccc1N1CCN(C(=O)CSc2nnc3c(=O)n(-c4ccc(F)cc4)ccn23)CC1`, the Inhibition is recorded as -8.01%.
Consider `COc1ccccc1-n1ccn2c(SCc3ccccc3C)nnc2c1=O`, for which the Inhibition is listed as -12.54%.
Same read-out and setting: the same measure for `O=C(CSc1nnc2c(=O)n(-c3cccc(F)c3)ccn12)Nc1ccc(Br)cc1F`: -13.45%; for `O=C(Cn1nc2c(=O)n(-c3ccc(Br)cc3)ccn2c1=O)Nc1cc(F)ccc1F`: -5.83%; for `CC(C)c1ccc(CNC(=O)CCc2nnc3c(N4CCCCC4)nc4ccccc4n23)cc1`: -24.76%.
Regarding `Cc1nnc2ccc(S(=O)(=O)N(Cc3cccc(F)c3)c3ccc(F)c(F)c3)cn12`, the Inhibition is -11.8%.
Take `COc1ccc(Cl)cc1NC(=O)CSc1nc2ccccc2n2cnnc12`: the Inhibition is on record as -17.53%.
`CCOc1ccccc1NC(=O)Cn1nc2c3cc(-c4ccc(Cl)cc4)nn3ccn2c1=O`: the Inhibition is -13.93%.
As to `COc1cccc(Oc2nccn3c(=O)n(CC(=O)Nc4ccc(OC)c(OC)c4)nc23)c1`, the Inhibition was -6.14%.

The Inhibition is the change of the read-out against control, counted positive when it falls.

(Values after ChEMBL document CHEMBL4513146, “CO-ADD screening of Karazin Kharkiv National University (Ukraine) compounds”.)
